PubChem BioAssay AID493169 (National Center for Advancing Translational Sciences (NCATS), 2011)
Inconclusive results are not listed. A number with no mark means an inactive call. Active and inactive are the calls of the source. Calls come from the whole dose curve; as a rule, active = well fitted inhibition curve with a large enough effect; inconclusive = small, poorly fitted or top-dose-only effect; inactive = flat fitted curve, though single readings scatter.

Assay: CHOP2 Reporter Counterscreen Assay for Inhibitors of Ubiquitin-specific Protease USP2a;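 note: activated enterokinase alone at 50 pM in a cell-free format rather than USP2a or CHOP2; nearly all actives have a fitted effect of over 55% in size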
Conditions: purified enterokinase, fluorogenic substrate, 485/531 nm; series mostly up to 38.3 µM; activity change, negative = inhibition: at the top concentration
Method in brief: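 Fluorescence (485/531 nm) read 10 min after adding 25nM reporter substrate to 50 pM activated EK preincubated 30 min RT with compound; Tris pH 8.0/CaCl2/CHAPS buffer. Data normalized to buffer-alone inhibition; concentration-response curves fitted.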
% is set by controls: 0 for no effect and ±100 for the full control effect; potency is the fitted concentration of half-maximal effect.

SMILES | activity change, negative = inhibition | Potency
O=C(Nc1nnc(-c2cccs2)o1)c1cccc(Oc2ccccc2)c1 | -2.38% | –
CCC(C)c1ccc(O)c(N)c1 (stereo not drawn) | 3.62% | –
CCOc1ccc(Cn2nnc(C(=O)NCc3ccccc3)c2N)cc1 | 0.856% | –
O=C(Nn1c(SCc2ccc([N+](=O)[O-])cc2)nc2ccccc2c1=O)c1ccc(F)cc1 | -0.219% | –
O=C(N/N=C/c1ccc(-c2ccc(Cl)c(C(=O)O)c2)o1)c1cc2c(ccc3ccccc32)o1 | – | 11.2 µM (active)
O=C(O)CP(=O)(c1ccccc1)c1ccccc1 | -0.61% | –
CCCCCCCCCCOC(=O)Cn1c(COc2ccc(OC)cc2)[n+](C)c2ccccc21 | – | 10 µM (active)
C/C(Cn1nnc2ccccc21)=N\OC(=O)c1ccccc1C | 3.79% | –
CC(C)c1ccc(CCNC(=O)c2ccc([N+](=O)[O-])cc2)cc1 | 0.268% | –
CCOC(=O)C1CCCN(CC(=O)Nc2c(C(=O)OC)[nH]c3ccc(C)cc23)C1 (stereo not drawn) | -2.91% | –
Cc1ccc(C(=O)NCc2ccc3c(c2)OCO3)cc1N1CCCC1=O | 2.1% | –
CCCCc1ccc(/C=C2/C(=O)ON=C2c2ccccc2)s1 | -1.37% | –
Cc1ccc(C(=O)N/C(=C/c2cccs2)C(=O)NCc2ccco2)cc1 | 2.96% | –
COc1ccccc1C(=O)n1nc(-c2cccnc2)nc1NCc1ccccc1 | – | 1 µM (active)
Cc1ccccc1C(=O)Nc1ccc2nc3n(c(=O)c2c1)CCC3 | 6.38% | –
CCNC(=S)N/N=C/c1cn(Cc2ccc(F)cc2)c2ccccc12 | -1.81% | –
Cn1c(C(=O)N2CCN(Cc3ccc4c(c3)OCO4)CC2)cc2sccc21 | 2.17% | –
COc1cc(C(O)P(=O)(OC(C)C)c2ccc(N(C)C)cc2)cc(OC)c1OC (stereo not drawn) | 4.7% | –
